Reference: ChEMBL document CHEMBL1961873, “Compounds: GSK PKIS; Assays: Nanosyn kinase panel” (2012)

What was measured:
[1] = target: Casein kinase I isoform gamma-2 (Homo sapiens) (UniProt P78368); settings: at 1 µM
[2] = target: Casein kinase I isoform gamma-3 (Homo sapiens) (UniProt Q9Y6M4); settings: at 0.1 µM
[3] = target: Casein kinase I isoform gamma-3 (Homo sapiens) (UniProt Q9Y6M4); settings: at 1 µM
[4] = target: Cyclin-dependent kinase 1 (Homo sapiens) (UniProt P06493); settings: at 0.1 µM
[5] = target: Cyclin-dependent kinase 1 (Homo sapiens) (UniProt P06493); settings: at 1 µM
[6] = target: Cyclin-dependent kinase 2 (Homo sapiens) (UniProt P24941); settings: at 0.1 µM
[7] = target: Cyclin-dependent kinase 2 (Homo sapiens) (UniProt P24941); settings: at 1 µM
[8] = target: Cyclin-dependent kinase 2 (Homo sapiens) (UniProt P24941); settings: at 0.1 µM; remark: listed apart in the source
[9] = target: Cyclin-dependent kinase 2 (Homo sapiens) (UniProt P24941); settings: at 1 µM; remark: listed apart in the source
[10] = target: CDK3/Cyclin E (Homo sapiens) (UniProt P24864+Q00526); settings: at 0.1 µM;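 further: reported percentages are mean inhibition values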
Chain of CDK3/Cyclin E (Homo sapiens) (P24864 whole entry, looked up): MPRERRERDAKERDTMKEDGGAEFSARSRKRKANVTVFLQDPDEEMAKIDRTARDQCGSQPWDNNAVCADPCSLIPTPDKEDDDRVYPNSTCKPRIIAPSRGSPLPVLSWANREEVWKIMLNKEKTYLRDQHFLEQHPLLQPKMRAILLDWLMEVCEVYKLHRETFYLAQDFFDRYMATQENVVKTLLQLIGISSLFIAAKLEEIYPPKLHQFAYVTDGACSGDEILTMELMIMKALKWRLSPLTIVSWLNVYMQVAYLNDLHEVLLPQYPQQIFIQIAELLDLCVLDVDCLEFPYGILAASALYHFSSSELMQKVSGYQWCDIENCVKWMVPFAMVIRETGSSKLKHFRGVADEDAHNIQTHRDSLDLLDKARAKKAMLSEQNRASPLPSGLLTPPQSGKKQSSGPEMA
Chain of CDK3/Cyclin E (Homo sapiens) (Q00526 whole entry, looked up): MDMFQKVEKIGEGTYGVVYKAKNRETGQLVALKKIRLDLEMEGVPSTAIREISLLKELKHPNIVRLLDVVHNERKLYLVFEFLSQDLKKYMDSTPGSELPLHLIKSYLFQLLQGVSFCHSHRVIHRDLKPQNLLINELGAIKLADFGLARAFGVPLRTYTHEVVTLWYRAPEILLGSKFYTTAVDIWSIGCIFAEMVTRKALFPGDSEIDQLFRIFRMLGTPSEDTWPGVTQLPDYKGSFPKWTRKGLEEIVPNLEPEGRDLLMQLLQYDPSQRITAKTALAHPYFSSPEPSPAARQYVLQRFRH

Chain of Casein kinase I isoform gamma-3 (Homo sapiens) (Q9Y6M4 whole entry, looked up, canonical isoform): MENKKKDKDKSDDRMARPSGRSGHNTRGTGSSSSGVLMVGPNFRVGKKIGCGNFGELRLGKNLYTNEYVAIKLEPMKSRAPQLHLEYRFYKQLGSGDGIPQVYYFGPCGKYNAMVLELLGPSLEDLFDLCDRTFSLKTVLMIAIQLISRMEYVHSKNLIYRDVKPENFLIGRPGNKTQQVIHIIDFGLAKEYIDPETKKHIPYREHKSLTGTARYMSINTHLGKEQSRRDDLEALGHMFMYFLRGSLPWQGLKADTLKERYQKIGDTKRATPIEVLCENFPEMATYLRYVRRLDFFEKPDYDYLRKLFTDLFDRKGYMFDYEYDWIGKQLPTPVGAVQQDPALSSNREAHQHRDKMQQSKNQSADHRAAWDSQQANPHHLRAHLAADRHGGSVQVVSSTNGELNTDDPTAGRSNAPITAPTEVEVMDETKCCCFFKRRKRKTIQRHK
Chain of Casein kinase I isoform gamma-2 (Homo sapiens) (P78368 whole entry, looked up, canonical isoform): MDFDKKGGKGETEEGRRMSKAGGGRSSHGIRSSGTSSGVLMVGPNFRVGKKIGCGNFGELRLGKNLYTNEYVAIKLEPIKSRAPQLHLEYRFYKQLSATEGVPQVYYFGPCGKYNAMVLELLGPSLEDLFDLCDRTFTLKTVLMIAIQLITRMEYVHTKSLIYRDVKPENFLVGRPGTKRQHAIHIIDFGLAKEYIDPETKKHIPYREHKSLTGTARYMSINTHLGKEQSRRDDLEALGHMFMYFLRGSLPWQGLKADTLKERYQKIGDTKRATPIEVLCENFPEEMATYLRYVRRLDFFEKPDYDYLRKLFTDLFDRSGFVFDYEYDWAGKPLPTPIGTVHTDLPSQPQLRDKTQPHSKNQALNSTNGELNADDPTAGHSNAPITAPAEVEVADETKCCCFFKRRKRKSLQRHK
Chain of Cyclin-dependent kinase 1 (Homo sapiens) (P06493 whole entry, looked up): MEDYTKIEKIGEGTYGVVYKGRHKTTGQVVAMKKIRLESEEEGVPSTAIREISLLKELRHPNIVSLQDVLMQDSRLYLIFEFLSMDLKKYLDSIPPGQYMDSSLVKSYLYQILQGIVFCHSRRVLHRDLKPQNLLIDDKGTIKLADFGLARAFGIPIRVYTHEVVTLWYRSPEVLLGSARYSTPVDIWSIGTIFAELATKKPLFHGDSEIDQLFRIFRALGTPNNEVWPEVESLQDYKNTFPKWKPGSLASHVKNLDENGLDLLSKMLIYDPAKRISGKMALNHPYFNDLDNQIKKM

| SMILES | inhibition [1] [%] | inhibition [2] [%] | inhibition [3] [%] | inhibition [4] [%] | inhibition [5] [%] | inhibition [6] [%] | inhibition [7] [%] | inhibition [8] [%] | inhibition [9] [%] | inhibition [10] [%] |
| --- | --- | --- | --- | --- | --- | --- | --- | --- | --- | --- |
| CCNC(=O)O[C@H]1CN[C@H](C#Cc2cc3ncnc(Nc4ccc(OCc5cccc(F)c5)c(Cl)c4)c3s2)C1 | 2.86 | 3.84 | 0.57 | 0.57 | 2.13 | 2.63 | -0.72 | 2.61 | 3.62 | 1.08 |
| Fc1ccc(-c2nn3ccccc3c2-c2ccncc2)cc1 | 7.48 | 0.7 | 15.1 | 0.74 | 1.96 | 2.05 | 2.06 | 1.19 | 2.02 | 0.78 |
| COc1ccc(-c2oc3ncnc(N)c3c2-c2ccc(NC(=O)Nc3cc(C(F)(F)F)ccc3F)cc2)cc1 | 1.65 | 0.82 | 3.84 | 0.92 | 7.71 | 1.73 | 28.1 | 4.28 | 28.8 | 4.83 |
| Cc1cccc(Nc2ncc(-c3ccccc3)o2)c1 | 3.38 | 2.18 | 2.99 | 3.39 | 5.05 | 4.32 | 8.62 | 1.61 | 9.01 | -0.22 |
| CC(=O)NCc1cccc(C#Cc2cncnc2Nc2ccc(OCc3cccc(F)c3)c(Cl)c2)c1 | 0.99 | -1.04 | -0.37 | 0.28 | 2.88 | 1.01 | -3.16 | 1.24 | 3.29 | 1.84 |
| COc1ccc(-c2cc(-c3c[nH]nc3-c3ccccn3)ccn2)cc1 | 5.19 | 3.68 | 6.59 | 0.11 | 1.79 | 1.84 | 7.74 | 4.73 | 5.82 | 2.59 |
| Fc1cccc(COc2ccc(Nc3ncnc4sc(-c5ccco5)cc34)cc2Cl)c1 | 4.82 | 3.95 | 3.97 | -1.09 | 1.41 | 2.79 | 2.68 | 3.66 | 6.69 | -0.59 |
| Cc1cccc2c1NC(=O)/C2=N\Nc1ccc(S(N)(=O)=O)cc1 | 2.46 | 0.83 | 1.98 | 0.2 | 2.23 | 1.45 | 3.8 | 2.45 | 3.99 | 2.34 |
| CCCN1CCC(c2ccc(Nc3nc(Nc4cc(F)ccc4C(N)=O)c4cc[nH]c4n3)c(OC)c2)CC1 | 72.7 | 35.4 | 79.8 | 1.73 | 6.31 | 1.78 | 0.94 | 7.06 | 11.8 | 4.1 |
| c1ccc(COc2ccc(Nc3ncnc4ccc(-c5ccco5)cc34)cc2)cc1 | 0.91 | 0.33 | 1.68 | 0.19 | 2.26 | 1.69 | 1.48 | 0.66 | 2.25 | 0.53 |
| [O-][S+]1CCN(Cc2ccc(-c3ccc4ncnc(Nc5ccc(OCc6cccc(F)c6)c(Cl)c5)c4c3)o2)CC1 | 5.36 | 4.15 | 2.36 | 2.01 | -1.04 | 3.62 | 4.32 | 5.35 | 6.57 | 0.55 |
| CCn1cc(-c2ccnc3[nH]ccc23)c(-c2cccc(NC(=O)Nc3ccc(OCc4ccccc4)cc3)c2)n1 | 1.8 | -0.46 | 0.79 | 0.04 | 0.38 | -0.95 | -1.61 | -0.54 | -2.22 | 0.47 |
| CC(=O)Nc1cccc(C#Cc2cncnc2Nc2ccc(OCc3cccc(F)c3)c(Cl)c2)c1 | 2.49 | 2.41 | 1.12 | -0.4 | 0.31 | 0.72 | 1.81 | 2 | 0.87 | 1.66 |
| N#Cc1c(NC(=O)c2ccc(F)cc2)sc2c1CCCC2 | 0.5 | 0.26 | -1.32 | -0.03 | -0.31 | 0.4 | -1.07 | 0.42 | 1.03 | 0.87 |
| COc1cc(N2CCN(C(C)C)CC2)ccc1Nc1nc(Nc2ccc(F)cc2C(N)=O)c2cc[nH]c2n1 | 40.8 | 14.7 | 59 | 1.39 | 1.85 | 2.71 | 0.03 | 0.79 | 0.42 | -2.54 |
| COc1ccc(-c2cc3c(N)ncnc3o2)cc1 | -0.54 | -0.97 | 0.61 | 2.33 | 6.06 | 1.51 | 2.69 | 1.72 | 5.09 | 0.47 |
| CN1CCC(n2cnc(-c3ccc(F)cc3)c2-c2ccnc(Nc3ccccc3)n2)CC1 | 35.2 | 12.4 | 61.7 | 0.37 | 2.52 | 0.89 | -0.3 | 1.14 | 2.14 | 2.38 |

| SMILES | inhibition [1] [%] | inhibition [2] [%] | inhibition [3] [%] | inhibition [4] [%] | inhibition [5] [%] | inhibition [6] [%] | inhibition [7] [%] | inhibition [8] [%] | inhibition [9] [%] | inhibition [10] [%] |
| --- | --- | --- | --- | --- | --- | --- | --- | --- | --- | --- |
| CCN1CCC(CC(=O)Nc2n[nH]c3nnc(-c4cccc(F)c4F)cc23)CC1 | -0.19 | -0.19 | 1.47 | 1.67 | 8.73 | 2.71 | 13.8 | 1.12 | 7.61 | 0.16 |
| COc1cc2c(cc1Nc1nc(Nc3ccsc3C(N)=O)c3cc[nH]c3n1)N(C(=O)CN(C)C)CCC2(C)C | 20.6 | 4.29 | 24.3 | 2.56 | 6.04 | 3.04 | -0.79 | 8.82 | 10.2 | 8.96 |
| CN(C)CCOc1ccc(-c2nc(-c3ccncc3)c(-c3ccc4c(c3)CC/C4=N\O)[nH]2)cc1 | 4.12 | 3.08 | 3.59 | 1.59 | 5.87 | 1.86 | 11.1 | 6.01 | 7.95 | 3.78 |
| CCOc1ccc2c(-c3ccnc(Nc4cccc(C(F)(F)F)c4)n3)cnn2n1 | 3.07 | 1.18 | 1.86 | 0.34 | 6.63 | 1.78 | 8.89 | 3.35 | 14.1 | 2.12 |
| CNC(=O)c1cc(-c2ccc(F)cc2)cc(-c2ccc(S(=O)(=O)N3CCCC3)cc2)c1N | 2.38 | 3.27 | 0.61 | -0.56 | 1.19 | 1 | 1.91 | 2.41 | 3.39 | -1.31 |
| CS(=O)(=O)CCNCc1coc(-c2ccc3ncnc(Nc4ccc(OCc5ccccc5)cc4)c3c2)c1 | 1.86 | 1.74 | 1.31 | 2.51 | 1.71 | 2.91 | 2.02 | 1.53 | 3.24 | -3.62 |
| COc1cccc(-c2c[nH]c3c(N/N=C/c4ccncc4)ncnc23)c1 | 4.26 | 1.09 | 4.42 | 42 | 74.2 | 30.4 | 73.7 | 9.46 | 45.5 | 6.61 |
| Clc1ccc(-c2nn3ncccc3c2-c2ccnc(Nc3ccccc3)n2)cc1 | 1.83 | 1.6 | 4.02 | 0.56 | 1.32 | 1.43 | 3.91 | 1.3 | 2.48 | 1.03 |
| CN1CCC(n2cnc(-c3ccc(F)cc3)c2-c2ccnc(N)n2)CC1 | 4.69 | 0.53 | 10.3 | 0.23 | 2 | 0.76 | 1.07 | 1.45 | 2.89 | 1.57 |
| CNC(=O)c1cccc(C#Cc2cncnc2Nc2ccc(OCc3cccc(F)c3)c(Cl)c2)c1 | 1.26 | 2.38 | 0.88 | 0.46 | 2.85 | -0.2 | 6.57 | 4.58 | 4.27 | 2.79 |
| CCn1c(-c2nonc2N)nc2c(C#CC(C)(C)O)nc(OC[C@H](N)c3ccccc3)cc21 | 5.45 | 1.72 | 4.23 | 2.55 | 0.95 | 3.52 | 4.36 | 0.77 | 2.97 | -2.75 |
| COc1cc2ncn(-c3cc(OCc4ccccc4C(F)(F)F)c(C(=O)N(C)C)s3)c2cc1OC | 0.02 | -1.27 | 0.6 | 0.2 | 1.91 | 1.29 | -0.21 | -0.22 | 0.54 | 1.54 |
| CCn1c(-c2nonc2N)nc2cnc(Oc3cccc(NC(=O)c4ccc(N(C)C)cc4)c3)cc21 | 1.09 | 0.95 | 0.52 | 0.43 | 0.67 | 1.74 | 8.52 | 1.65 | 2.7 | -1.33 |
| CCN(CC)S(=O)(=O)c1ccc(OC)c(Nc2ncc(-c3ccccc3)o2)c1 | -0.29 | -0.78 | 1.34 | 0.99 | 5.32 | 2.02 | 5.22 | 3.09 | 3.61 | 1.42 |
| COC(=O)Nc1nc2ccc(S(=O)(=O)c3ccc(NC(=O)Nc4cc(C(F)(F)F)ccc4F)cc3)cc2[nH]1 | 2.81 | 2.17 | 2.25 | 0.69 | 2.29 | 1.37 | 4.57 | 3.44 | 3.85 | 3.5 |
| O=C(Nc1n[nH]c2cc(-c3ccc(F)cc3)ccc12)C1CC1 | 3.16 | 1.93 | 3.02 | 0.08 | 4.52 | -0.94 | 5.81 | 2.56 | 6.81 | 2.18 |
